PubChem BioAssay
Active and inactive are the calls of the source.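 Rule for the calls, unless noted: active = inhibition at or above 50% at 10 µM; inactive = inhibition below 50%.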

Columns and labels:
[1] = inhibitors of TNFa-induced NFkB p65 translocation, primary screen, imaging, HUVEC, MLSMR starter and 10KST1 sets (AID 438;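 active = inhibition above 20% together with a positive visual image hit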;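 note: compound added about 3h40 before a 20 min TNFalpha stimulation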;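 for inhibition: signal is the nuclear over cytoplasmic p65 intensity ratio per well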); conditions: HUVEC TNFa-induced p65 nuclear translocation; cell count: measured here: nuclei count (cytotoxicity indicator), at 2.08 µM; inhibition: at 2 µM, stronger effect = higher value, 0% TNFa-plus-vehicle, 100% no-TNFa wells
[2] = inhibitors of mutant huntingtin aggregation, primary screen, imaging, exon1htt(103Q)mCFP cells, high-content imaging (AID 483;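 active = visual image review flags a hit and inhibition of aggregation exceeds 20%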;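 note: compound exposure lasted 3 days before fixation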;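 for nuclei count: percent of the per-plate median nuclei count of sample wells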); conditions: exon1htt(103Q)mCFP cell line, aggregate imaging, at 2 µM; inhibition of aggregation: stronger effect = higher value; nuclei count: measured here: cell count, toxicity
[3] = inhibitors of E-selectin induction by TNFa, primary screen, imaging, HUVEC, immunofluorescence, MLSMR starter and 10KST1 sets (AID 487;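 active = visually confirmed hit in the image check and inhibition above 20%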;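 for inhibition: signal is fraction of cell area covered by stained E-selectin grains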;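 for nuclei count: 100% = median nuclei count of all wells on the same plate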); conditions: HUVEC TNFalpha-induced E-selectin immunofluorescence imaging, at 2 µM; inhibition: stronger effect = higher value; nuclei count: measured here: cell number, toxicity
[4] = target: Voltage-gated potassium channel subunit beta-2 (Rattus norvegicus) (UniProt P62483); test: KvBeta enzyme negative modulators, primary screen, biochemical, NADPH fluorescence (AID 622;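 active = fluorescence slope higher than the sample average by over 3 SD, cut at about -0.22 in these data, passing the limit was not always enough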;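 note: slope of raw intensity against log time taken from 70 to 1610 s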); conditions: recombinant KvBeta, 4-cyanobenzaldehyde reduction, at 10 µM, stronger effect = higher value
[5] = target: Voltage-gated potassium channel subunit beta-2 (Rattus norvegicus) (UniProt P62483); test: KvBeta positive modulators, primary screen, biochemical, NADPH fluorescence (AID 623;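 active = NADPH fluorescence slope more negative than the mean of all samples by about 3 SD, 99.7% confidence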;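 note: fluorescence intensity change per second fitted from 20 to 320 s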); conditions: Recombinant KvBeta, NADPH fluorescence decrease slope, 10 min; at 10 µM; stronger effect = lower value
[6] = target: Alpha-2C adrenergic receptor (Homo sapiens) (UniProt P18825); test: modulators of alpha2C/GIRK thallium flux, primary screen, cell-based, HEK293 alpha2C/GIRK1/2 (AID 624;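 active = fluorescence slope after compound addition differing from the mean of all screened samples at 99.7% confidence, in either direction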;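 note: slope of fluorescence ratio to pre-addition baseline per second over 15 to 24 s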); conditions: thallium flux BTC fluorescence, at 10 µM, actives lie on both sides
[7] = inhibitors of Sendai virus-induced IRF3 signaling, primary screen, TLR/RLR signaling modifier project, cell-based, Sendai virus stimulus, luciferase, 10K MLSCN set (AID 602276); conditions: HEK293 RL24 IRF3 luciferase reporter, at 10 µM, stronger effect = higher value;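 note: firefly luciferase from ISG56 promoter only with Renilla not read in this screen; 0% = Sendai virus plus DMSO and 100% = medium plus DMSO without virus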
[8] = inhibitors of poly I:C-induced TLR3 signaling, primary screen, cell-based, poly I:C stimulus, luciferase, 10K MLSCN set (AID 602277;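 active = inhibition of the reporter signal at or above 50%; inactive = inhibition below 50%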); conditions: HEK293-TLR3 RL24 IRF3 luciferase reporter, at 10 µM, stronger effect = higher value

Voltage-gated potassium channel subunit beta-2 (Rattus norvegicus), sequence (P62483 whole entry, looked up): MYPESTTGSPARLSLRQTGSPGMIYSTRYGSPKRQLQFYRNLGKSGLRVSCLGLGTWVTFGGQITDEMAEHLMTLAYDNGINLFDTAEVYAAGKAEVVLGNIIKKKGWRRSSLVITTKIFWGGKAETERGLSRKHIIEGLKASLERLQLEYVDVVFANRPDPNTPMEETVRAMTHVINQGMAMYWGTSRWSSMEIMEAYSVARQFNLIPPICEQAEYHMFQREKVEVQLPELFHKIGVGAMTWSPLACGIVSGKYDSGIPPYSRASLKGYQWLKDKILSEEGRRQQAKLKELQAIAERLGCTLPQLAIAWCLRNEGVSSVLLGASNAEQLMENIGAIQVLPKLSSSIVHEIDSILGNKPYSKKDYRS
Alpha-2C adrenergic receptor (Homo sapiens), sequence (P18825 whole entry, looked up): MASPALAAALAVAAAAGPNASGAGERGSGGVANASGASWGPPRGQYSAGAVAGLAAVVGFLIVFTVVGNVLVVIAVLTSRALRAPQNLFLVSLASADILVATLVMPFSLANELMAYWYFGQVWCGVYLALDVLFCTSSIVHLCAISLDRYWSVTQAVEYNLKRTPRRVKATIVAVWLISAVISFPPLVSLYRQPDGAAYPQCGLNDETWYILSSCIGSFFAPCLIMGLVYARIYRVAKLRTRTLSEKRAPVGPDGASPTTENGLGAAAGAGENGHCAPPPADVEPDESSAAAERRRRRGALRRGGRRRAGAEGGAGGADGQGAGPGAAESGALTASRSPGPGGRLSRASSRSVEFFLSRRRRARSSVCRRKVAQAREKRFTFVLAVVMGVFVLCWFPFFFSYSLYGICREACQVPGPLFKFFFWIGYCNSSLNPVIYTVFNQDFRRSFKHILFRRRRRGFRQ

Structure (SMILES) | cell count [1] | inhibition [1] | inhibition of aggregation [2] | nuclei count [2] [%] | inhibition [3] | nuclei count [3] [%] | fluorescence slope [4] | NADPH fluorescence slope [5] | slope [6] | inhibition [7] | inhibition [8]
O=C(c1ccc(S(=O)(=O)N2CCOCC2)cc1)N(c1ccc(F)cc1)C1C=CS(=O)(=O)C1 (stereo not drawn) | 774 | -19.7% (inactive) | 30.2% (inactive) | 111 | -74.8% (inactive) | 107 | -0.288 (inactive) | 1.6e-05 (inactive) | 0.0046 (inactive) | 3.76% (inactive) | 13.3% (inactive)
O=c1[nH]c(N2CCc3ccccc32)nc2c1CCCC2 | 309 | 1.1% (inactive) | 11% (inactive) | 68.4 | 14.7% (inactive) | 82.4 | -0.507 (inactive) | -4.2e-05 (inactive) | 0.0041 (inactive) | 6.82% (inactive) | -14.4% (inactive)
N#Cc1c(N)nc2c(c1-c1ccncc1)CCCCC2 | 658 | 3.9% (inactive) | 0% (inactive) | 106 | 4.5% (inactive) | 103 | -0.577 (inactive) | -5.4e-05 (inactive) | 0.00353 (inactive) | 12.7% (inactive) | 12.3% (inactive)
Cc1onc(-c2ccccc2Cl)c1C(=O)NCCn1c(C)cc2ccccc21 | 677 | 9% (inactive) | 7.9% (inactive) | 79.4 | -37.1% (inactive) | 124 | -0.419 (inactive) | -1.5e-05 (inactive) | 0.00456 (inactive) | 15.6% (inactive) | 36.3% (inactive)
CCOc1ccccc1C(=O)NC(C)c1ccc2c(c1)OCO2 (stereo not drawn) | 368 | 0.8% (inactive) | 0.3% (inactive) | 122 | -6.7% (inactive) | 92.4 | -0.523 (inactive) | -5.4e-05 (inactive) | 0.00595 (inactive) | 15.1% (inactive) | -8.04% (inactive)
COc1ccc(C)cc1S(=O)(=O)N(CC(=O)O)c1ccccc1 | 343 | 8.1% (inactive) | -8% (inactive) | 91.3 | -90.2% (inactive) | 144 | -0.454 (inactive) | 7.5e-06 (inactive) | 0.00642 (inactive) | 34.7% (inactive) | 21% (inactive)
COc1cccc(CNc2nc3nc(C)c(Cl)c(C)n3n2)c1 | 343 | 2.8% (inactive) | -5% (inactive) | 86.4 | 50.1% (inactive) | 83.7 | -0.375 (inactive) | 2.9e-05 (inactive) | 0.00679 (inactive) | -16.5% (inactive) | 98.2% (active)
Cc1cc(Br)ccc1NC(=O)CNC(=O)CSc1n[nH]c(N)n1 | 390 | -12.1% (inactive) | -13.4% (inactive) | 74.3 | -25.1% (inactive) | 115 | -0.58 (inactive) | -3.3e-05 (inactive) | 0.00679 (inactive) | 13.4% (inactive) | 37.1% (inactive)
O=C(c1ccc(Br)o1)N1CCN(c2ccc3nnc(-c4ccccc4)n3n2)CC1 | 634 | -0.5% (inactive) | 3% (inactive) | 80.7 | -91.9% (inactive) | 120 | -0.602 (inactive) | -3.4e-05 (inactive) | 0.00664 (inactive) | -4.83% (inactive) | -337% (inactive)
O=c1oc2c3c4c(cc2s1)CCCN4CCC3 | 441 | 7.4% (inactive) | -6.4% (inactive) | 100 | -17.7% (inactive) | 119 | -0.463 (inactive) | -6e-05 (inactive) | 0.00368 (inactive) | 7.3% (inactive) | 31.7% (inactive)
Cc1ccccc1-n1c(SCc2c(C)noc2C)nnc1-c1ccncc1 | 741 | -2.4% (inactive) | -10.7% (inactive) | 103 | -87% (inactive) | 115 | -0.304 (inactive) | -5.4e-05 (inactive) | 0.00424 (inactive) | 6.71% (inactive) | 30.2% (inactive)
Nn1c(SCC(=O)NC2CCCCC2)nnc1C1CC1 | 433 | -28.7% (inactive) | 7.4% (inactive) | 95.6 | -36.9% (inactive) | 117 | -0.466 (inactive) | 4.6e-05 (inactive) | 0.00622 (inactive) | 4.49% (inactive) | 16.1% (inactive)
O=c1oc2ccccc2c(O)c1C=NCc1ccccn1 | 452 | 7.6% (inactive) | 2.3% (inactive) | 98.7 | -63.5% (inactive) | 95.8 | -0.509 (inactive) | -4.5e-05 (inactive) | 0.00647 (inactive) | -8.1% (inactive) | 22.7% (inactive)
